Test results: PubChem BioAssay (NCATS)
Records with an inconclusive call do not appear. Active and inactive are the calls of the source. Calls come from the whole dose curve; as a rule, active = well fitted curve in the direction sought with a large enough effect; inconclusive = small, poorly fitted or top-dose-only effect, or another doubt; inactive = no such curve, though single readings can be large; an effect the other way counts as inactive or inconclusive.

Experiments:
[1] = qHTS of pediatric cancer cell lines to identify multiple opportunities for drug repurposing: Primary screen for TC32 cells (AID 1347089); note: nearly all actives have a fitted effect of over 60% in size; note: potency is the fitted concentration of half-maximal effect
Summary of the method: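 In the primary qHTS, MIPE compounds were tested at 11 concentrations (0.78 nM to 46 µM) and NPC compounds at 8 (0.59 nM to 46 µM) on TC32 cells for 48 h. CellTiter-Glo luminescence gave viability.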

[2] = qHTS of pediatric cancer cell lines to identify multiple opportunities for drug repurposing: Primary screen for SJ-GBM2 cells (AID 1347091); note: potency is the fitted concentration of half-maximal effect
Summary of the method: (§1)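 Viability measured as metabolically active cells via CellTiter-Glo luminescence following 48 hours of compound exposure, 11-point dilutions in confirmatory testing. 500-1,000 cells/well plated 5 hours before dosing; controls were DMSO and 2.3 µM bortezomib.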

[3] = qHTS of pediatric cancer cell lines to identify multiple opportunities for drug repurposing: Primary screen for BT-37 cells (AID 1347094); note: potency is the fitted concentration of half-maximal effect
Summary of the method: (§2)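 Following a 5-hour attachment period, cells at 500-1,000/well received compounds and were cultured for 48 hours. CellTiter-Glo was added and luminescence read to estimate viable, metabolically active cells.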

[4] = qHTS of pediatric cancer cell lines to identify multiple opportunities for drug repurposing: Primary screen for U-2 OS cells (AID 1347096); note: nearly all actives have a fitted effect of over 50% in size
Summary of the method: (§3)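 Viability after 48 h compound treatment at 37C, 500-1,000 cells/well, read as ATP luminescence with CellTiter-Glo. Primary screens used 11-point (MIPE, 0.78 nM-46 µM) or 8-point (NPC, 0.59 nM-46 µM) final concentrations; follow-up screens used 11-point dilutions.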

[5] = qHTS of pediatric cancer cell lines to identify multiple opportunities for drug repurposing: Primary screen for Saos-2 cells (AID 1347097); note: nearly all actives have a fitted effect of over 40% in size; note: potency is the fitted concentration of half-maximal effect
Summary of the method: as §2

[6] = qHTS of pediatric cancer cell lines to identify multiple opportunities for drug repurposing: Primary screen for SK-N-SH cells (AID 1347098); note: nearly all actives have a fitted effect of over 65% in size; note: potency is the fitted concentration of half-maximal effect
Summary of the method: (§4)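 Cells (500-1,000/well) rested 5 h, then received compounds for 48 h; metabolically active cells were measured by CellTiter-Glo luminescence. Final concentrations spanned up to 46 µM (MIPE, 11-point) or 0.59 nM-46 µM (NPC, 8-point) in primary screens, 11-point in follow-ups.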

[7] = qHTS of pediatric cancer cell lines to identify multiple opportunities for drug repurposing: Primary screen for NB1643 cells (AID 1347099); note: nearly all actives have a fitted effect of over 50% in size; note: potency is the fitted concentration of half-maximal effect
Summary of the method: as §2

[8] = qHTS of pediatric cancer cell lines to identify multiple opportunities for drug repurposing: Primary screen for LAN-5 cells (AID 1347100); note: potency is the fitted concentration of half-maximal effect
Summary of the method: as §3

[9] = qHTS of pediatric cancer cell lines to identify multiple opportunities for drug repurposing: Primary screen for BT-12 cells (AID 1347101); note: nearly all actives have a fitted effect of over 25% in size; note: potency is the fitted concentration of half-maximal effect
Summary of the method: as §4

[10] = qHTS of pediatric cancer cell lines to identify multiple opportunities for drug repurposing: Primary screen for Rh18 cells (AID 1347102); note: nearly all actives have a fitted effect of over 65% in size
Summary of the method: as §3

[11] = qHTS of pediatric cancer cell lines to identify multiple opportunities for drug repurposing: Primary screen for RD cells (AID 1347104); note: nearly all actives have a fitted effect of over 55% in size
Summary of the method: as §2

[12] = qHTS of pediatric cancer cell lines to identify multiple opportunities for drug repurposing: Primary screen for DAOY cells (AID 1347090); note: nearly all actives have a fitted effect of over 55% in size; note: potency is the fitted concentration of half-maximal effect
Summary of the method: as §1

[13] = qHTS of pediatric cancer cell lines to identify multiple opportunities for drug repurposing: Primary screen for SK-N-MC cells (AID 1347093); note: potency is the fitted concentration of half-maximal effect
Summary of the method: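 Metabolically active cells were quantified by ATP-dependent luminescence (CellTiter-Glo, 15 min at room temperature) following 48 h treatment. Cells had been plated at 500-1,000 per well and settled for 5 h beforehand.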

[14] = qHTS of pediatric cancer cell lines to identify multiple opportunities for drug repurposing: Primary screen for NB-EBc1 cells (AID 1347095); note: potency is the fitted concentration of half-maximal effect
Summary of the method: as §2

[15] = qHTS of pediatric cancer cell lines to identify multiple opportunities for drug repurposing: Primary screen for OHS-50 cells (AID 1347103); note: nearly all actives have a fitted effect of over 40% in size; note: potency is the fitted concentration of half-maximal effect
Summary of the method: as §4

[16] = qHTS of pediatric cancer cell lines to identify multiple opportunities for drug repurposing: Primary screen for A673 cells (AID 1347092); note: nearly all actives have a fitted effect of over 45% in size; note: potency is the fitted concentration of half-maximal effect
Summary of the method: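 48 h compound exposure, A673, 500-1,000 cells/well, 37 degrees C/5% CO2. MIPE: 11-point, 0.78 nM-46 µM; NPC: 8-point, 0.59 nM-46 µM (final). Readout CellTiter-Glo luminescence after 15 min RT.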

Measured: Potency

O=c1[nH]c(=O)n([C@H]2C[C@H](O)[C@@H](CO)O2)cc1C(F)(F)F
inactive: [2] | [4] | [5] | [6] | [7] | [10] | [11]
active: [1] 1.05 µM | [3] 0.55 µM | [8] 1.33 µM | [9] 13.8 µM

CC(=O)OCC(=O)NCCCOc1cccc(CN2CCCCC2)c1
not listed: [2] | [10] | [15] | [16]
inactive: all other assays above

COc1cccc(CCc2ccccc2OCC(CN(C)C)OC(=O)CCC(=O)O)c1 (centres undefined)
inactive: [1] | [12] | [3] | [14] | [5] | [7]
active: [6] 17.2 µM

CCCCOc1cc(C(=O)NCCN(CC)CC)c2ccccc2n1
inactive: [1] | [12] | [14] | [5] | [9] | [15]

CCCC(=O)O[C@]1(C(=O)CO)CC[C@H]2[C@@H]3CCC4=CC(=O)CC[C@]4(C)[C@H]3[C@@H](O)C[C@@]21C
not listed: [12] | [13] | [15]
inactive: all other assays above

CCCCCCc1ccc(O)cc1O
inactive: [1] | [12] | [13] | [3] | [7] | [8] | [9] | [11]

CN(C)CCCOc1nn(Cc2ccccc2)c2ccccc12
inactive: [1] | [12] | [5] | [7] | [10]

O=C(N/N=C/c1ccccc1O)c1ccncc1
active: [1] 23.6 µM | [12] 4.22 µM | [3] 11 µM | [14] 18.8 µM | [7] 3.35 µM | [8] 2.99 µM | [9] 6.17 µM | [15] 5.5 µM

O=C1[C@H]2CCCC[C@H]2C(=O)N1CCCCN1CCN(c2nsc3ccccc23)CC1
inactive: [1] | [12] | [13] | [3] | [6] | [7] | [10] | [11]

Cc1ccccc1C(=O)Nc1ccc(C(=O)N2CCCC(N(C)C)c3ccccc32)cc1 (centres undefined)
inactive: [1] | [4]
active: [2] 9.44 µM | [16] 8.41 µM | [13] 6.68 µM | [14] 2.99 µM | [5] 6.68 µM | [8] 18.8 µM | [15] 21.9 µM

CC(=O)Oc1ccc2c(c1)CC[C@@H]1[C@@H]2CC[C@]2(C)[C@@H](O)CC[C@@H]12
inactive: [1] | [12] | [7] | [10] | [11]
active: [5] 23.7 µM

CNCC[C@@H](Oc1ccccc1C)c1ccccc1
inactive: [1] | [12] | [3] | [4] | [7] | [8] | [9] | [11]

COc1cc(OC)cc(OC)c1
not listed: [2] | [16]
inactive: all other assays above

NC(=O)c1cc[n+](CC2=C(C(=O)[O-])N3C(=O)[C@@H](NC(=O)Cc4cccs4)[C@H]3SC2)cc1
not listed: [2] | [14] | [16]
inactive: all other assays above

CCOC(=O)[C@H](CCc1ccccc1)N[C@@H](C)C(=O)N1Cc2ccccc2C[C@H]1C(=O)O
not listed: [5] | [6] | [9] | [12] | [13]
inactive: all other assays above

CCCCCC=CCC=CCCCCCCCC(=O)OCC
inactive: [1] | [12] | [3] | [7] | [8] | [9] | [10] | [11]

CC[N+](CC)(CCNC(=O)C(=O)NCC[N+](CC)(CC)Cc1ccccc1Cl)Cc1ccccc1Cl
not listed: [2] | [4] | [13] | [16]
inactive: all other assays above

Oc1c(Cl)cc(Cl)cc1Sc1cc(Cl)cc(Cl)c1O
inactive: [1] | [12] | [3] | [4] | [9] | [10] | [11]

CC(=O)OCC(=O)[C@@]12N=C(C)O[C@@H]1C[C@H]1[C@@H]3CCC4=CC(=O)C=C[C@]4(C)[C@H]3[C@@H](O)C[C@@]12C
not listed: [2] | [16]
inactive: all other assays above

CN1CCC(=C2c3ccccc3Sc3ccccc32)CC1
inactive: [1] | [12] | [14] | [4] | [7] | [8]

COC(=O)[C@@H]1CC2=CC(=O)CC[C@]2(C)[C@@]23O[C@@H]2C[C@@]2(C)[C@@H](CC[C@@]24CCC(=O)O4)[C@H]13
not listed: [2] | [6] | [10] | [15] | [16]
inactive: all other assays above

COc1cc2c(cc1OC)C(C(C(=O)N(CCc1ccc(OC)c(OC)c1OC)CCc1ccc(OC)c(OC)c1OC)c1ccccc1)=NCC2 (centres undefined)
inactive: [1] | [12] | [5] | [6] | [7] | [8] | [10] | [11]

CC(C)=CCC1C(=O)N(c2ccccc2)N(c2ccccc2)C1=O
active: [14] 21.1 µM | [8] 29.9 µM
inactive: [1] | [12] | [3] | [4] | [10] | [11]

CCN(CC)CCOC(=O)C(c1ccccc1)C1CCCCC1 (centres undefined)
inactive: [1] | [12] | [16] | [7] | [8]
active: [5] 23.7 µM | [6] 30.7 µM | [15] 21.9 µM

COc1cccc(OC)c1C(=O)N[C@@H]1C(=O)N2[C@@H]1SC(C)(C)[C@@H]2C(=O)O
not listed: [2] | [6] | [16]
inactive: all other assays above
